Assay outcomes deposited in PubChem BioAssay by several laboratories.
CCHF vOTU inh-1: CCHFV vOTU protease inhibition; Pep-AMC fluorescence; inhibition, % at 11.5 µM; hit rate 0.55% among 370,000; AID 651958
FBA Mtb inh: inhibitors of M. tuberculosis fructose-bisphosphate aldolase | inhibition, % at 1 µM | hit rate 2.3% among 360,000 | purified M. tuberculosis FBA, fluorescence read-out | AID 588726; in the data active means inhibition above about 27%
Target sequence (P9WQA3 whole entry, looked up): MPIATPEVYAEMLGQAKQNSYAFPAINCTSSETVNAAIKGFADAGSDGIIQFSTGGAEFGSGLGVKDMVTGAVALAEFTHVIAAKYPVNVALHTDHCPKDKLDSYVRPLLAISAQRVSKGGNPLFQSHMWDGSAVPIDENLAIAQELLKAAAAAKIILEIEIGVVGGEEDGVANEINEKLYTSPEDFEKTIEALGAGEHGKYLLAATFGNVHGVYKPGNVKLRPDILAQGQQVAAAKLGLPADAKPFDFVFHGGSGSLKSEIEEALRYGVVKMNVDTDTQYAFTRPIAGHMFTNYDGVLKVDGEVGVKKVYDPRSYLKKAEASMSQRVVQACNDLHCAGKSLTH
Vc quorum ag: inducers of Vibrio cholerae quorum light production without autoinducers; AID 588436; hit rate 0.16% among 350,000; V. cholerae BH1578 lux reporter, luminescence, 6 h; activation, % at 18.7 µM; in the data active means activation mostly above about 9.7%, no sharp cut-off
GDH-TPI inh: GDH-TPI coupled enzyme inhibition counter-screen. GDH-TPI coupled enzyme counterscreen, NADH absorbance. inhibition, % at 4.8 µM. hit rate 1.2% among 360,000. AID 588335
CCHF vOTU inh-2: CCHFV vOTU protease inhibition, confirmation; shares compounds with CCHF vOTU inh-1; Recombinant CCHFV vOTU, Pep-AMC fluorescence; inhibition, % at 11.5 µM; hit rate 17% among 1,900
Hits are given with their value; - = inactive; . = no result given. This is a sample that favours compounds with a hit; in the whole collection about 3.9% have one here. Unless noted, no stated cut-off is given here; in the data, active means inhibition above about 30%; inactive means the rest.

SMILES	CCHF vOTU inh-1	FBA Mtb inh	Vc quorum ag	GDH-TPI inh	CCHF vOTU inh-2
O=C1Nc2ccccc2N=C(c2ccc3c(c2)OCO3)C1N(C(=O)c1ccnc2ccccc12)c1ccccc1 (stereo not given)	-	-	.	.	.
O=C(O)c1cccc(Cn2c(Cl)c(/C=N/Nc3ccccc3)sc2=O)c1	.	-	-	-	.
O=C(Cc1ccccc1)NC1(O)C(=O)c2ccccc2C1=O	-	-	-	-	.
COc1ccc(/C=C/C(=O)Nc2ccc(-c3nnc4n3CCCCC4)cc2)c(OC)c1	-	-	-	-	.
COc1ccc2ccccc2c1C1CC(=O)N2CN(Cc3ccco3)CSC2=C1C#N (stereo not given)	33.2	-	-	-	-
O=C(N[C@@H](Cc1ccccc1)C(=O)O)c1ccc(C(F)(F)F)cc1	-	-	-	-	.
Cc1ccc(S(=O)(=O)Nc2ccc(O)c3ccccc23)c(C)c1	66	-	-	-	-
CCN(CC(=O)NCc1cccs1)C(=O)CCCOc1ccc(C(C)(C)C)cc1	30.7	-	-	-	-
COc1ccc(CCN(C)Cc2ccc(OCc3ccccc3)c(OC)c2)cc1OC	-	-	-	-	.
COc1ccc2ccccc2c1C1CC(=O)N2CN(C3CCCCC3)CSC2=C1C#N (stereo not given)	46.9	-	-	-	35.1
O=C(Nc1cccc2ccccc12)N(c1ccccc1)c1ccccc1	-	-	.	-	.
CCOC(=O)c1cc2c(=Cc3ccc(N(C)C)cc3)c3ccccc3n2[n+]1C	97	-	-	-	79
O=S(=O)(Nc1ccc(O)c2ncccc12)c1ccccc1F	62	-	-	-	-
CCc1ccc(S(=O)(=O)/N=C2\C=C(NS(=O)(=O)c3ccccc3)C(=O)c3ccccc32)cc1	54	-	-	-	-
O=C(COC(=O)CNC(=O)c1cc(Cl)cc([N+](=O)[O-])c1)NC(=O)NCc1ccco1	-	-	.	-	.
Nc1nc(Nc2ccccc2)n[nH]1	31.9	-	-	-	-
Cc1ccc(S(=O)(=O)N/N=C2/CC(c3ccccc3)Oc3ccccc32)cc1[N+](=O)[O-] (stereo not given)	38.5	-	-	-	-
CCN(CC)C(=O)C(=O)N/N=C/c1ccc(C(=O)OC)cc1	-	-	-	-	.
O=C(O)CSc1cc(C(=O)c2cc(F)ccc2O)cn2c(=O)c3c(-c4ccccc4)csc3nc12	33	-	-	-	-
Cc1cc(NS(=O)(=O)c2ccc(NC(=O)COc3c(C)cc(Br)cc3C)cc2)no1	31	-	-	-	-
O=C(Cc1ccccc1)Nc1cc2c(cc1Cl)OCCCO2	-	-	-	-	.
Cc1cc(C)c(Nc2cc(S(=O)(=O)O)c(N)c3c2C(=O)c2ccccc2C3=O)c(C)c1	46.8	-	-	-	-
CCC1S/C(=N/N=C/c2cccs2)NC1=O (stereo not given)	-	-	-	-	.
O=[N+]([O-])c1ccc(O)c(C=Nc2cccc3ccccc23)c1	-	-	-	-	.
O=C1C(Nc2cccc(O)c2)=C(N2CCCCC2)C(=O)c2ccccc21	89	-	-	-	92
SMILES	CCHF vOTU inh-1	FBA Mtb inh	Vc quorum ag	GDH-TPI inh	CCHF vOTU inh-2
O=C(Cn1ncc2c3ccccc3n(Cc3ccc(F)cc3)c2c1=O)N1CCN(c2ncccn2)CC1	34.0	-	-	-	-
CCCc1cc(Nc2ccccc2)n2ncnc2n1	-	-	-	-	.
CCCCc1c(-c2ccc(F)cc2F)ncn1CCc1ccccc1OC	40.4	.	.	.	-
N#CC1=C(N)Oc2nc(-c3ccccc3)[nH]c2C1c1cccnc1 (stereo not given)	-	-	-	-	.
COC(=O)c1ccc(NC(=O)CSc2nnnn2C2CCCCC2)cc1	-	-	-	-	.
O=C(O)c1ccccc1NS(=O)(=O)c1ccc(NNC(=S)Nc2ccc(OC(F)F)cc2)c([N+](=O)[O-])c1	69.6	-	-	-	64.7
Cc1nn(S(=O)(=O)c2ccc(C(C)(C)C)cc2)c(C)c1S(=O)(=O)N1CCOCC1	-	-	-	-	.
COc1ccc(-n2c(-c3ccco3)nc3ccccc3c2=O)cc1	-	-	-	-	.
Cc1ccc(C)c(S(=O)(=O)/N=C2\C=C(NS(=O)(=O)c3ccccc3)C(=O)c3ccccc32)c1	30	-	-	-	-
